Drawing on PubChem BioAssay AID1259415 (National Center for Advancing Translational Sciences (NCATS), 2018), this text covers activity change, negative = inhibition for 55 compounds.

SMILES strings stand for the structures. Screen size: about 410,000 compounds; about 18,000 (4.4%) were called active. Roughly 7% stayed inconclusive and do not appear here. The sample as a whole holds a higher share of actives than the screen did. Unmarked numbers belong to inactive results. Rule as the data show it: active = activity change below about -60%; inconclusive = no clear call, values can overlap the other calls; inactive = above about -39%.
% is scaled to controls: 0 for no effect and ±100 for the full control effect.

This experiment is described as follows: qHTS Assay for inhibitors of the human cytomegalovirus (HCMV). Conditions: HFF cells, HCMV-luciferase reporter, 72 h; at 57.5 µM; hits give low values. Put shortly:
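Luciferase read-out from HCMV-luciferase-infected HFFs (MOI 1 PFU/cell) 72 h post infection at 37C; compounds added after 16 h cell attachment; activity normalized between buffer-only basal and Salinomycin (10uM) inhibitor controls.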
(Quantitative high-throughput screening tests each substance at several concentrations.)
Take `O=C(Nc1ccc(Oc2ccccc2)cc1)C1CCN(S(=O)(=O)c2ccc(Cl)cc2)CC1`: the activity change, negative = inhibition is -10.9%. For the compound `Cc1cccc(NC(=O)Cn2cc(S(=O)(=O)Cc3ccccc3Cl)c3ccccc32)c1`, the activity change, negative = inhibition is 0%.

As for `O=C(COc1ccc(NC(=O)c2ccccc2[N+](=O)[O-])cc1)c1ccc(F)cc1`, the activity change, negative = inhibition was -16.6%. Under `CC12CCC(=O)N1C(C(=O)NCCN1C(=O)S/C(=C\c3ccccc3F)C1=O)CS2` (stereo not given) stands -21.8%. Under `CN=c1scc(-c2cc(OC)ccc2OC)n1/N=C/c1c(C)[nH]c2ccccc12` stands -85.5% (active); under `CCCCn1c(N)c(N(CCC(C)C)C(=O)COC(=O)c2cccnc2OCC)c(=O)[nH]c1=O`, -5.28%; under `Cc1cn(C2C=CC(CO)O2)c(=O)[nH]c1=O` (stereo not given), -30.1%.

In the case of `NS(=O)(=O)c1ccc(CCNC(=O)CN2C(=O)c3ccccc3S2(=O)=O)cc1`, the activity change, negative = inhibition was -13%.

For the compound `CCCS(=O)(=O)N1CCN=C1SCc1cccc(F)c1`, the activity change, negative = inhibition is -70.6% (active). Under `O=C(CSc1nc(=O)n(Cc2cccnc2)c2c1CCC2)Nc1ccc(F)cc1F` stands -15.2%; under `Cc1nn(C)c2c1c(C(F)(F)F)cc(=O)n2C(C)C(=O)NCc1ccc(Cl)cc1` (stereo not given), 7.11%. Regarding `CCn1c(SCC(=O)NC2CC2)nnc1-c1ccccn1`, the activity change, negative = inhibition is -72.6% (active).

`CCn1c2ccccc2c2cc(NC(=O)COc3ccc(C)cc3C)ccc21`: the activity change, negative = inhibition was -8.23%.

For `Cc1c(NS(=O)(=O)c2ccc(Cl)cc2)c(=O)n(-c2ccccc2)n1C`, the activity change, negative = inhibition is 8.64%. Under `COCCNC(=S)N(CCc1c(C)[nH]c2ccc(C)cc12)Cc1cccnc1` stands 5.87%. The result for `COC(=O)C1C(=O)NCC1c1ccc(OC)cc1` (stereo not given) reads 19.2%; that for `CC(C)Oc1ccc(CNC(=O)C2CCN(c3nc4ccccc4n(C)c3=O)CC2)cc1`, 3.39%. As to `c1coc(CNc2ncnc3ccccc23)c1`, the activity change, negative = inhibition was -64.6% (active). Under `Cc1cc(C)cc(NS(=O)(=O)c2ccc3[nH]cc(C(=O)N4CCCCC4)c(=O)c3c2)c1` stands 1.5%; under `COc1ccc(NC(=O)CSC2=Nc3ccccc3C3=NC(CC(=O)NCc4ccccc4OC)C(=O)N23)cc1Cl` (stereo not given), 17.7%; under `CC(C)C[C@@H](COCc1ccc(Cl)cc1)N1CCN(C(=O)c2ccc(Cl)cc2Cl)CCC1=O`, -13.1%. Take `CCOc1ccc(NC(=O)c2c(NC(=O)Cc3ccccc3)sc3c2CCC(C)C3)cc1` (stereo not given): the activity change, negative = inhibition was -34.6%. Consider `CCc1cnc2c(c1SCC(=O)N1CCC(C)CC1)c(=O)n(C)c(=O)n2C`, for which the activity change, negative = inhibition was -18.2%. For the compound `CCN(C(=O)Cn1cc(S(=O)(=O)N2CCN(c3ccccc3F)CC2)c2ccccc2c1=O)c1ccc(C)c(C)c1`, the activity change, negative = inhibition was 3.86%. For `CCN(CC)c1nn2c(=O)c(C(=O)NCCc3ccccc3)cnc2s1`, the activity change, negative = inhibition was 3.6%.

For `O=C(Nc1ccc2c(c1)OCO2)c1cc(-c2cccc(Cl)c2)on1`, the activity change, negative = inhibition was 11.5%. Under `CC(CCCc1ccccc1)NC(=O)c1nn(-c2ccc(Cl)cc2)nc1CO` (stereo not given) stands -5.56%; under `Cc1cc2c(cc1C)[n+](C)cn2CC(O)COCC1CC=CCC1` (stereo not given), -71.1% (active). Take `O=C(c1cnn(-c2ccc(F)cc2)c1-n1cccc1)N1CCN(c2ccc(F)cc2)CC1`: the activity change, negative = inhibition is -8.43%.

With `CCOc1ccccc1OCCCNCc1ccccc1`, the activity change, negative = inhibition is -10.8%.

`Nc1nc(SCC(=O)NCCN2CCOCC2)nc2sc3c(c12)CCC3`: the activity change, negative = inhibition is 5.31%. The result for `COc1ccc(CNC(=O)/C(C#N)=C/c2cccc(OC)c2OC)cc1` reads -83.6% (active). `CCN1/C(=C/C(=S)Nc2ccccc2)Sc2ccccc21`: the activity change, negative = inhibition was -90.8% (active). `CCn1c(=O)c2cc(C(=O)NCCc3ccc(Cl)cc3)sc2c2ccccc21`: the activity change, negative = inhibition was -0.35%. The result for `Cc1cccc(N2CCN(C(=O)c3ccc4c(c3)CCN4S(=O)(=O)c3ccccc3)CC2)c1C` reads -25.8%; that for `CCNC(=O)CC1C(=O)N(c2ccc(F)cc2)C(=O)N1Cc1ccc(C)cc1` (stereo not given), -4.44%. Under `Cc1ccn(-c2cccc(-n3ccc(C)n3)n2)n1` stands 65.3%. Under `O=C(NNc1cc(Cl)cc(Cl)c1)c1c(F)cccc1Cl` stands -68.5% (active).

Turning to `CC1(C(=O)NCc2cccc3ccccc23)CCN1Cc1ccc(-c2ccccc2)o1` (stereo not given), the activity change, negative = inhibition was -20.5%. Under `CCNC(=O)C1CCCN(C(=O)c2ccc(OC)cc2OC)CC1` (stereo not given) stands -11.4%; under `Cn1c(=O)c2c(-c3ccccc3Br)n(Cc3ccccc3)cc2n(C)c1=O`, -17.1%; under `CCc1nn(CC(=O)N2CCN(c3ccc(Cl)cc3)CC2)c(=O)c2cc3occc3n12`, -13.8%. The result for `Cc1cccc(S(=O)(=O)c2cn(Cc3ccccc3)c3cc(N4CCOCC4)c(F)cc3c2=O)c1` reads 17.2%. The result for `CCOc1cc(-c2noc(CCCC(=O)NC3CCCCC3)n2)ccc1OC` reads -89.7% (active).

For the compound `COc1ccc(-c2noc(CCCC(=O)NC3CCCC3)n2)cc1OC`, the activity change, negative = inhibition was -17%.

As to `CCOc1cc(-c2noc(CCC(=O)N3CCOCC3)n2)ccc1OC`, the activity change, negative = inhibition is 2.89%. Under `C[C@@H]1CN([C@@H](C)CO)C(=O)CCCn2nncc2CO[C@H]1CN(C)C(=O)Nc1ccc(C(F)(F)F)cc1` stands 8.54%; under `CC[C@@H](C)[C@@H](C(=O)N1CCN(C(=O)OC(C)(C)C)CC1)n1cc(CCC(=O)O)nn1`, 14.7%.

Regarding `COc1ccc(-c2noc(-c3ccc(N4CCN(c5ccccc5)CC4)c([N+](=O)[O-])c3)n2)cc1OC`, the activity change, negative = inhibition was 14.1%.

For the compound `Cc1ccc(F)cc1S(=O)(=O)N1CCC(c2nc3ccccc3s2)CC1`, the activity change, negative = inhibition is -23.3%. Turning to `CC1=CC(=C(C#N)c2nc3ccccc3s2)C=C(C)N1c1ccc(F)cc1F`, the activity change, negative = inhibition was -64.6% (active). Turning to `Cc1ccc(C(=O)Nc2ccc3[nH]c(=O)c(=O)[nH]c3c2)cc1`, the activity change, negative = inhibition is -0.693%. Regarding `CCOc1ccccc1NC(=O)Cn1c(=O)n(-c2cccc(C)c2)c(=O)c2c1c1cc(OC)ccc1n2C`, the activity change, negative = inhibition is 19.1%. With `COc1ccc(C(=O)Nc2onc3c2CCCC3)cc1`, the activity change, negative = inhibition was 1.09%. Consider `CCOc1cccc(CNC(=O)c2ccc(N3CCCC3)c(NC(=O)Nc3ccccc3CC)c2)c1`, for which the activity change, negative = inhibition was -10.9%.
